# Read-outs that look alike come from different tables or passages of the source.
# System: AURKA
# Settings: read-out: apparent Kd, n = 1
substance,measurement,setting,value
Lestaurtinib,potency estimated from few doses,"compound concentrations:100 nM and 1000 nM (sheet 'Lestaurtinib' of Supplementary Table 1),run:Lestaurtinib_02438_R2,Plate:MR008",18.1 nM
same,potency estimated from few doses,"compound concentrations:100 nM and 1000 nM (sheet 'Lestaurtinib' of Supplementary Table 1),run:Lestaurtinib_02438_R3,Plate:MR008",16.7 nM
same,potency estimated from few doses,"compound concentrations:100 nM and 1000 nM (sheet 'Lestaurtinib' of Supplementary Table 1),run:Lestaurtinib_02443_R1,Plate:MR009",19 nM
same,potency estimated from few doses,"compound concentrations:100 nM and 1000 nM (sheet 'Lestaurtinib' of Supplementary Table 1),run:Lestaurtinib_02443_R3,Plate:MR009",22 nM
same,potency estimated from few doses,"compound concentrations:100 nM and 1000 nM (sheet 'Lestaurtinib' of Supplementary Table 1),run:Lestaurtinib_02473_R1,Plate:MR010",20 nM
same,potency estimated from few doses,"compound concentrations:100 nM and 1000 nM (sheet 'Lestaurtinib' of Supplementary Table 1),run:Lestaurtinib_02473_R3,Plate:MR010",16.1 nM
same,potency estimated from few doses,"compound concentrations:100 nM and 1000 nM (sheet 'Lestaurtinib' of Supplementary Table 1),run:Lestaurtinib_02482_R1,Plate:MR011",18.9 nM
same,potency estimated from few doses,"compound concentrations:100 nM and 1000 nM (sheet 'Lestaurtinib' of Supplementary Table 1),run:Lestaurtinib_02482_R2,Plate:MR011",19.3 nM
same,potency estimated from few doses,"compound concentrations:100 nM and 1000 nM (sheet 'Lestaurtinib' of Supplementary Table 1),run:Lestaurtinib_02487_R1,Plate:MR012",17.5 nM
same,potency estimated from few doses,"compound concentrations:100 nM and 1000 nM (sheet 'Lestaurtinib' of Supplementary Table 1),run:Lestaurtinib_02487_R3,Plate:MR012",24.8 nM
same,potency estimated from few doses,"compound concentrations:100 nM and 1000 nM (sheet 'Lestaurtinib' of Supplementary Table 1),run:Lestaurtinib_02496_R2,Plate:MR013",17.6 nM
same,potency estimated from few doses,"compound concentrations:100 nM and 1000 nM (sheet 'Lestaurtinib' of Supplementary Table 1),run:Lestaurtinib_02566_R2,Plate:MR014",21.1 nM
same,potency estimated from few doses,"compound concentrations:100 nM and 1000 nM (sheet 'Lestaurtinib' of Supplementary Table 1),run:Lestaurtinib_02572_R1,Plate:MR015",21.1 nM
same,potency estimated from few doses,"compound concentrations:100 nM and 1000 nM (sheet 'Lestaurtinib' of Supplementary Table 1),run:Lestaurtinib_02572_R3,Plate:MR015",17.9 nM
same,potency estimated from few doses,"compound concentrations:100 nM and 1000 nM (sheet 'Lestaurtinib' of Supplementary Table 1),run:Lestaurtinib_02577_R1,Plate:MR016",21.8 nM
same,potency estimated from few doses,"compound concentrations:100 nM and 1000 nM (sheet 'Lestaurtinib' of Supplementary Table 1),run:Lestaurtinib_02577_R2,Plate:MR016",21.1 nM
same,potency estimated from few doses,"compound concentrations:100 nM and 1000 nM (sheet 'Lestaurtinib' of Supplementary Table 1),run:Lestaurtinib_02577_R3,Plate:MR016",20.9 nM
same,potency estimated from few doses,"compound concentrations:100 nM and 1000 nM (sheet 'Lestaurtinib' of Supplementary Table 1),run:Lestaurtinib_02584_R1,Plate:MR017",21.8 nM
same,potency estimated from few doses,"compound concentrations:100 nM and 1000 nM (sheet 'Lestaurtinib' of Supplementary Table 1),run:Lestaurtinib_02584_R2,Plate:MR017",19.7 nM
same,potency estimated from few doses,"compound concentrations:100 nM and 1000 nM (sheet 'Lestaurtinib' of Supplementary Table 1),run:Lestaurtinib_02601_R1,Plate:MR018",21.1 nM
same,potency estimated from few doses,"compound concentrations:100 nM and 1000 nM (sheet 'Lestaurtinib' of Supplementary Table 1),run:Lestaurtinib_02601_R2,Plate:MR018",25.6 nM
same,potency estimated from few doses,"compound concentrations:100 nM and 1000 nM (sheet 'Lestaurtinib' of Supplementary Table 1),run:Lestaurtinib_02601_R3,Plate:MR018",21.7 nM
same,potency estimated from few doses,"compound concentrations:100 nM and 1000 nM (sheet 'Lestaurtinib' of Supplementary Table 1),run:Lestaurtinib_02606_R1,Plate:MR019",19.1 nM
same,potency estimated from few doses,"compound concentrations:100 nM and 1000 nM (sheet 'Lestaurtinib' of Supplementary Table 1),run:Lestaurtinib_02606_R2,Plate:MR019",20.8 nM
same,potency estimated from few doses,"compound concentrations:100 nM and 1000 nM (sheet 'Lestaurtinib' of Supplementary Table 1),run:Lestaurtinib_02606_R3,Plate:MR019",21.9 nM
same,potency estimated from few doses,"compound concentrations:100 nM and 1000 nM (sheet 'Lestaurtinib' of Supplementary Table 1),run:Lestaurtinib_02624_R1,Plate:MR020",17.5 nM
same,potency estimated from few doses,"compound concentrations:100 nM and 1000 nM (sheet 'Lestaurtinib' of Supplementary Table 1),run:Lestaurtinib_02624_R3,Plate:MR020",15.7 nM
same,potency estimated from few doses,"compound concentrations:100 nM and 1000 nM (sheet 'Lestaurtinib' of Supplementary Table 1),run:Lestaurtinib_02724_R2,Plate:MR021",21.3 nM
same,potency estimated from few doses,"compound concentrations:100 nM and 1000 nM (sheet 'Lestaurtinib' of Supplementary Table 1),run:Lestaurtinib_02741_R2,Plate:MR023",19.9 nM
same,potency estimated from few doses,"compound concentrations:100 nM and 1000 nM (sheet 'Lestaurtinib' of Supplementary Table 1),run:Lestaurtinib_02741_R3,Plate:MR023",23.2 nM
same,potency estimated from few doses,"compound concentrations:100 nM and 1000 nM (sheet 'Lestaurtinib' of Supplementary Table 1),run:Lestaurtinib_02748_R2,Plate:MR024",22.5 nM
same,potency estimated from few doses,"compound concentrations:100 nM and 1000 nM (sheet 'Lestaurtinib' of Supplementary Table 1),run:Lestaurtinib_02748_R3,Plate:MR024",22.2 nM
same,potency estimated from few doses,"compound concentrations:100 nM and 1000 nM (sheet 'Lestaurtinib' of Supplementary Table 1),run:Lestaurtinib_02752_R1,Plate:MR025",19 nM
same,potency estimated from few doses,"compound concentrations:100 nM and 1000 nM (sheet 'Lestaurtinib' of Supplementary Table 1),run:Lestaurtinib_02752_R2,Plate:MR025",16 nM
same,potency estimated from few doses,"compound concentrations:100 nM and 1000 nM (sheet 'Lestaurtinib' of Supplementary Table 1),run:Lestaurtinib_02752_R3,Plate:MR025",19.7 nM
same,potency estimated from few doses,"compound concentrations:100 nM and 1000 nM (sheet 'Lestaurtinib' of Supplementary Table 1),run:Lestaurtinib_02765_R2,Plate:MR026",23.1 nM
same,potency estimated from few doses,"compound concentrations:100 nM and 1000 nM (sheet 'Lestaurtinib' of Supplementary Table 1),run:Lestaurtinib_02766_R1,Plate:MR027",17.5 nM
same,potency estimated from few doses,"compound concentrations:100 nM and 1000 nM (sheet 'Lestaurtinib' of Supplementary Table 1),run:Lestaurtinib_02766_R2,Plate:MR027",17 nM
same,potency estimated from few doses,"compound concentrations:100 nM and 1000 nM (sheet 'Lestaurtinib' of Supplementary Table 1),run:Lestaurtinib_02766_R3,Plate:MR027",19.1 nM
same,potency estimated from few doses,"compound concentrations:100 nM and 1000 nM (sheet 'Lestaurtinib' of Supplementary Table 1),run:Lestaurtinib_02768_R1,Plate:MR028",20.8 nM
same,potency estimated from few doses,"compound concentrations:100 nM and 1000 nM (sheet 'Lestaurtinib' of Supplementary Table 1),run:Lestaurtinib_02768_R3,Plate:MR028",19.7 nM
same,potency estimated from few doses,"compound concentrations:100 nM and 1000 nM (sheet 'Lestaurtinib' of Supplementary Table 1),run:Lestaurtinib_02795_R3,Plate:MR022",60.5 nM

# Reference: publication PMC11062922 (Nature Chemical Biology, 2023)
